{"source": "PubChem BioAssay (Tox21)", "note": "Results filed as inconclusive are left out. Where a call stands in place of a potency, no number is given. The source made the active and inactive calls. Calls follow the shape of the full dose curve."}
{"experiment": "qHTS assay to identify small molecule agonists of the hypoxia (HIF-1) signaling pathway - cell viability counter screen (AID 1224844); also: nearly all actives have a fitted effect of over 50% in size", "conditions": "HRE-bla ME-180 viability, CellTiter-Glo luminescence, 17 h; series mostly up to 76.8 µM; activity change, negative = cytotoxicity: at the top concentration", "description": "National Center for Advancing Translational Sciences [NCATS]\nNIH Chemical Genomics Center [NCGC]\nU.S. Environmental Protection Agency [EPA]\nNational Institutes of Environmental Health Sciences [NIEHS]\nNational Toxicology Program [NTP]\nU.S. Food and Drug Administration [FDA]\nHypoxia-inducible factor-1 (HIF-1) is the major hypoxia-regulated transcription factor that controls cellular responses to low oxygen concentration. HIF-1 is composed of two subunits: hypoxia responsive HIF-1-alpha and constitutively expressed HIF-1-beta, which is also known as aryl hydrocarbon receptor nuclear translocator. During hypoxic conditions, HIF-1-alpha heterodimerizes with HIF-1-beta and translocates into the nucleus where the HIF-1 complex binds to the hypoxia-response element (HRE) and activates expression of target genes such as VEGF (vascular endothelial growth factor). The HIF-1 pathway is essential to normal growth and development, and is involved in the pathophysiology of cancer, inflammation, and ischemia.\nUsing a beta-lactamase reporter-gene under control of the hypoxia response element, a cell-based assay [CellSensor(TM) HRE-bla ME-180 from Life Technologies, Carlsbad, CA] was used to measure hypoxia-induced signaling. Tox21 10K library compounds were measured for their ability to induce the reporter gene activity. The cytotoxicity of the Tox21 compound library against HRE-bla ME-180 cell line was tested in parallel by measuring cell viability using CellTiter-Glo assay (Promega, Madison, WI) in the same assay wells.\nTox21 Assay Protocol Summary:\nHRE-bla ME-180 cells were dispensed at 2,000 cells per well in 6 uL of assay medium containing 0.5% dialyzed FBS into black wall/clear-bottom 1536-well plates using a Multidrop Combi (Thermo Scientific, Waltham, MA) dispenser. After the assay plates were incubated at 37C and 5% CO2 for 5 hrs, 23 nL of compounds dissolved in DMSO, positive controls or DMSO only was transferred to each well of the assay plate using a Pintool station (Kalypsys, San Diego, CA). The assay plates were incubated at 37C and 5% CO2 for 17 hrs. One uL of LiveBLAzerTM B/G FRET substrate (CCF4-AM) (Life Technologies) was added to each well using a Flying Reagent Dispenser (FRD, Aurora Discovery, San Diego, CA). After 2 hr incubation at room temperature, fluorescence intensity (405 nm excitation, 460 nm and 530 nm emissions) was measured using an Envision plate reader (PerkinElmer, Shelton, CT). For cytotoxicity, 4 ul/well of CellTiter-Glo reagent was added into the assay plates using an FRD. After 30 min incubation at room temperature, the luminescence intensity was measured using a ViewLux plate reader (PerkinElmer)."}
{"compound": "Cc1ccc(O)c(C)c1", "Potency": "inactive"}
{"compound": "CN(C)CCC#N", "activity change, negative = cytotoxicity": "5.76% (inactive)"}
{"compound": "CSc1nnc(C(C)(C)C)c(=O)n1N", "Potency": "inactive"}
{"compound": "C[C@H]1C(=O)O[C@@H]2CCN3CC=C(COC(=O)[C@](C)(O)[C@]1(C)O)[C@H]23", "Potency": "inactive"}
{"compound": "CCCCC(CC)C(=O)Cl", "note": "(stereo not given)", "Potency": "inactive"}
{"compound": "O=C/C=C/c1ccccc1", "Potency": "inactive"}
{"compound": "C=CC(=O)OCCCCCC(C)C", "Potency": "inactive"}
{"compound": "CCCOC(=O)c1ccccc1C(=O)OCCC", "Potency": "inactive"}
{"compound": "Cc1cccc(N)c1", "Potency": "inactive"}
{"compound": "C=C(C)C(=O)OCC(CC)CCCC", "note": "(stereo not given)", "Potency": "inactive"}
{"compound": "O=[N+]([O-])c1ccc(Cl)c(Cl)c1", "Potency": "inactive"}
{"compound": "c1ccc2c(c1)CCCC2", "Potency": "inactive"}
{"compound": "COP(=S)(OC)SCN1C(=O)c2ccccc2C1=O", "Potency": "inactive"}
{"compound": "N#Cc1ccccn1", "Potency": "inactive"}
{"compound": "Cc1ccccc1N", "Potency": "inactive"}
{"compound": "OCC(O)CCl", "note": "(stereo not given)", "Potency": "inactive"}
{"compound": "Cc1cccc(N)c1C", "Potency": "inactive"}
{"compound": "FC(F)(F)c1ccc(Cl)cc1", "Potency": "inactive"}
{"compound": "NNc1ccccc1", "Potency": "inactive"}
{"compound": "CC12CC1(C)C(=O)N(c1cc(Cl)cc(Cl)c1)C2=O", "note": "(stereo not given)", "Potency": "inactive"}
{"compound": "CCOc1ccc(N)cc1", "Potency": "inactive"}
{"compound": "Cl/C=C/Cl", "Potency": "inactive"}
{"compound": "N#Cc1cccc(C#N)c1", "Potency": "inactive"}
{"compound": "C=CCN=C=S", "Potency": "inactive"}
{"compound": "COP(=S)(OC)Oc1ccc(SC)c(C)c1", "Potency": "inactive"}
{"compound": "COS(=O)(=O)OC", "Potency": "inactive"}
{"compound": "O=C(O)C1C(C(=O)O)C2(Cl)C(Cl)=C(Cl)C1(Cl)C2(Cl)Cl", "note": "(stereo not given)", "Potency": "inactive"}
{"compound": "Cc1cc(O)ccc1Cl", "Potency": "inactive"}
{"compound": "Cc1cccc(C)c1N", "Potency": "inactive"}
{"compound": "O=C(O)Cc1ccccc1", "Potency": "inactive"}
{"compound": "COc1cc(-c2ccc(N)c(OC)c2)ccc1N", "Potency": "inactive"}
{"compound": "Sc1ccccc1", "Potency": "inactive"}
{"compound": "Nc1ncc([N+](=O)[O-])s1", "Potency": "inactive"}
{"compound": "Nc1ccc([As](=O)(O)O)cc1", "Potency": "inactive"}
{"compound": "CNC(=O)O/N=C/C(C)(C)SC", "Potency": "inactive"}
{"compound": "C=CC(=O)OCC(CC)CCCC", "note": "(stereo not given)", "Potency": "inactive"}
{"compound": "CC(C)(C)C(=O)CCl", "Potency": "inactive"}
{"compound": "CN(C)C(=O)Nc1cccc(C(F)(F)F)c1", "Potency": "inactive"}
{"compound": "O=C(O)c1cc(Oc2ccc(C(F)(F)F)cc2Cl)ccc1[N+](=O)[O-]", "Potency": "inactive"}
{"compound": "CNC(=O)O/N=C(\\SC)C(=O)N(C)C", "Potency": "inactive"}
